# Screens (PubChem BioAssay)
# An excerpt weighted towards active compounds, which were near 0.4% of everything screened.
# GAA inh – qHTS Assay for Inhibitors of Human alpha-Glucosidase as a Potential Chaperone Treatment of Pompe Disease. Lysosomal alpha-glucosidase (Homo sapiens), P10253. purified human GAA, 4-MU-alpha-glucoside fluorescence. Potency, µM (doses to about 76.9 µM), for the others: top-dose activity change, negative = inhibition, most hits filed as inhibitors. 200,000 compounds, 0.005% hits;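 further: potency means the concentration at half of the fitted maximal effect; plate controls were uninhibited enzyme wells for no effect and no-enzyme background for full effect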
#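 AC50 values come from Hill fits of compound titrations (up to 77 uM) against 4 nM human enzyme. Substrate 4-methylumbelliferyl-alpha-D-pyranoside at 400 uM, pH 5.0 citrate buffer, 20 min room temperature; fluorescence Ex 365/Em 440 after alkaline stop.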
# GAA glycogen mod – qHTS Assay for Inhibitors and Activators of Human alpha-Glucosidase Cleavage of Glycogen; recombinant GAA, glycogen substrate, Amplex Red glucose oxidase fluorescence; Lysosomal alpha-glucosidase (Homo sapiens), P10253; Potency, µM (doses to about 76.4 µM), without a hit: at the top dose activity change, negative = inhibition, most hits filed as inhibitors; 300,000 compounds, 0.38% hits; AID 2100, 2009;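 further: potency means the concentration at half of the fitted maximal effect; 0% = full enzyme reaction and -100% = no-enzyme basal signal; the screen sought inhibitors and activators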
#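 Natural-substrate format: glycogen cleavage by 4 nM human enzyme, glucose read by Amplex Red coupling (Ex 573, Em 610 nm). Normalized to enzyme and no-enzyme controls.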
# aGlu spleen mod – qHTS Assay for Inhibitors and Activators of Human alpha-Glucosidase From Spleen Homogenate; human spleen homogenate, 4-MU-alpha-glucoside fluorescence; Potency, µM (top dose mostly 79.9 µM), for the others: at the top dose activity change, negative = inhibition, most hits filed as inhibitors; 240,000 compounds, 0.006% hits; AID 2112, 2009;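 further: potency means the concentration at half of the fitted maximal effect; 0% = enzyme with vehicle and -100% = no enzyme basal signal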
#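 Compounds were titrated against alpha-glucosidase in spleen homogenate at pH 5.0, with 1 mM 4-methylumbelliferyl substrate for 40 min at 37 C. Reactions were quenched with pH 10 NaOH/glycine and fluorescence measured.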
# GLA inh pH 4.5 – qHTS Assay for Inhibitors of Human alpha-Galactosidase at pH 4.5; purified enzyme, 4-MU-alpha-Gal fluorescence, pH 4.5; activity change, negative = inhibition, % at 105 µM; Alpha-galactosidase A (Homo sapiens), P06280; 230,000 tested, under 10 active;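 further: 0% = full activity with enzyme and -100% = basal without enzyme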
# Target sequence (P06280 whole entry, looked up): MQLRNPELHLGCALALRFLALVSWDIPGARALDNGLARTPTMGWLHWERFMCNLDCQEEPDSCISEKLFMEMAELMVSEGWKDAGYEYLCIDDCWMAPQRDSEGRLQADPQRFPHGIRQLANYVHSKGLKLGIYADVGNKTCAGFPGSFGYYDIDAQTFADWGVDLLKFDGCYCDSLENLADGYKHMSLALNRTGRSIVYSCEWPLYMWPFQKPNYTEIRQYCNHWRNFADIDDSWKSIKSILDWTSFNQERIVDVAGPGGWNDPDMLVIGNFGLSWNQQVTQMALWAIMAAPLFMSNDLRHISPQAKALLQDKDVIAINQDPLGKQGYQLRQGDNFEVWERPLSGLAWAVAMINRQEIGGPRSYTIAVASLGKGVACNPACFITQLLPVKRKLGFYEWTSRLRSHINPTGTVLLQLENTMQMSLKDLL
# GLA spleen mod – qHTS Assay for Inhibitors and Activators of Human alpha-Galactosidase From Spleen Homogenate; human spleen homogenate, 4MU-alpha-Gal fluorescence, 40 min; Potency, µM (doses to about 80 µM), for inactives: at the top dose activity change, negative = inhibition, hits mostly inhibitors; 240,000 compounds, 0.008% hits; AID 2107, 2009;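 further: potency means the concentration at half of the fitted maximal effect; 0% = enzyme with vehicle and -100% = no enzyme basal signal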
#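 Spleen homogenate 1 ug + cpd (titration) + 4-MU-alpha-D-galactopyranoside 1 mM; 37C 40 min; 50 mM citrate/phosphate pH 5.0, 0.01% Tween-20; stop pH 10; fluorescence 365/440; AC50 via Hill.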
# * marks the source's active call; other numbers are inactive results; ? = inconclusive; · = no result shown; [ ] = another dose, or the depositor's remark. The call rests on the fitted dose curve; in most records, active means well fitted curve in the direction sought with a large enough effect; inconclusive means small, poorly fitted or top-dose-only effect, or another doubt; inactive means no such curve, though single readings can be large; an effect the other way counts as inactive or inconclusive.
SMILES,GAA inh,GAA glycogen mod,aGlu spleen mod,GLA inh pH 4.5,GLA spleen mod
OCCN1CCN(c2ncnc3sc4c(c23)CCCC4)CC1,·,-11.7%[76.3 µM],·,·,·
COc1cc(Cl)c(NC(=O)CCS(=O)(=O)c2ccc3c(c2)NC(=O)CO3)c(OC)c1,·,-9.3%[76.3 µM],·,·,·
NC12CCc3c(no[n+]3[O-])C1(O)CC(c1ccccc1)=[N+]2[O-] (centres undefined),-4.9%,-2.2%,-7.6%,-1.7,-6.1%
COc1ccc(CNCCSc2nnnn2-c2ccccc2)c(OC)c1,·,12.5%[76.3 µM],·,·,·
CC(=O)c1sc(NS(=O)(=O)c2ccc(C)cc2)nc1C,5.7%,-1.5%,-8.4%,-2.5,-0.3%
CC(=O)N1CCN(c2ccc(NCc3ccc4c(c3)OCO4)cc2)CC1,8.3%,22.2µM*,-7.3%,5.7,-8.5%
O=C(c1ccccc1)N1CCN(c2ccc(NCc3ccc4c(c3)OCO4)cc2)CC1,-3.6%,28.2µM*,-1.0%,-2.5,-2.3%
COCCNC(=S)N/N=C/c1ccc(N2CCOCC2)cc1,4.8%,?,3.9%,8.9,2.9%
COc1cc(OC)c(OC)cc1CNc1cc(C)ccc1OC,-12.8%,11.2µM*,7.3%,1.6,10.5%
CC1=Nc2ccccc2N=C(N)C1c1ccccc1 (centres undefined),3.2%,15.8µM*,5.5%,3.4,9.4%
CCOC(=O)C1(Cc2ccccc2C(F)(F)F)CCN(C(C)CCn2cccn2)CC1 (centres undefined),?,4.47µM*,0.7%,0.2,2.7%
COc1cc(NC(=O)CSc2ccc(-c3sc(C)nc3C)nn2)cc(OC)c1,·,15.7%[76.3 µM],·,·,·
Oc1ccc(/C=N/Nc2cccc3cccnc23)c(O)c1,-2.1%,25.1µM*,-9.9%,-1.3,-5.6%
CNC(=O)c1c(NC(=O)c2ccco2)sc2c1CCCC2,·,-1.4%[76.3 µM],·,·,·
Cc1cc(C(=O)NNc2ccc(C(C)C)cc2)n(C(C)(C)C)n1,·,28.2µM*,-5.9%,-1.0,-4.0%
COc1ccc(-c2cnc(NCc3ccc(C)cc3)n2C)cc1,·,10µM*,·,·,·
